PubChem BioAssay (NCATS)
Results filed as inconclusive are left out. Active and inactive are the calls of the source. Calls come from the whole dose curve; as a rule, active = well fitted cell-killing curve with a large enough effect; inconclusive = small, poorly fitted or top-dose-only effect, or effect the other way; inactive = no such curve, though single readings can be large or run the other way.

Tests used:
[1] = Quantitative High-Throughput drug screen in 47 multiple myeloma cell lines against the NCATS MIPE library collection: FR4_PLB cell viability assay (AID 1918924; note: nearly all actives have a fitted effect of over 35% in size)
In short: (§1)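 Myeloma cells (500 per well) were exposed to MIPE 4.0 compounds by pin transfer and incubated 48 hours at 37C, 5% CO2. Viability was read as ATP by CellTiter-Glo luminescence, normalised to DMSO (100%) and media-only (0%) wells.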

[2] = Quantitative High-Throughput drug screen in 47 multiple myeloma cell lines against the NCATS MIPE library collection: Delta47_JCRB cell viability assay (AID 1918925; note: nearly all actives have a fitted effect of over 45% in size)
In short: (§2)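 qHTS of the MIPE 4.0 collection: 500 myeloma cells/well, 48 h drug exposure at 37C in 5% CO2, then CellTiter-Glo for 5 min at room temperature before luminescence reading.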

[3] = Quantitative High-Throughput drug screen in 47 multiple myeloma cell lines against the NCATS MIPE library collection: EJM_DSMZ cell viability assay (AID 1918926; note: nearly all actives have a fitted effect of over 30% in size)
In short: as §2

[4] = Quantitative High-Throughput drug screen in 47 multiple myeloma cell lines against the NCATS MIPE library collection: AMO1_DSMZ cell viability assay (AID 1918927; note: nearly all actives have a fitted effect of over 30% in size)
In short: as §2

[5] = Quantitative High-Throughput drug screen in 47 multiple myeloma cell lines against the NCATS MIPE library collection: ARP1_JJKsccF8 cell viability assay (AID 1918928; note: nearly all actives have a fitted effect of over 40% in size)
In short: (§3)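 500 cells/well; MIPE 4.0 library pinned in; 48 h, 37 °C, 5% CO2; CellTiter-Glo ATP luminescence. Controls: DMSO = 100% viability, medium only = 0%.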

[6] = Quantitative High-Throughput drug screen in 47 multiple myeloma cell lines against the NCATS MIPE library collection: ARD_JJKsccE7 cell viability assay (AID 1918929)
In short: as §2

[7] = Quantitative High-Throughput drug screen in 47 multiple myeloma cell lines against the NCATS MIPE library collection: KMM1_JCRB cell viability assay (AID 1918960); note: nearly all actives have a fitted effect of over 30% in size
In short: as §3

[8] = Quantitative High-Throughput drug screen in 47 multiple myeloma cell lines against the NCATS MIPE library collection: Karpas620_DSMZ cell viability assay (AID 1918959); note: nearly all actives have a fitted effect of over 30% in size
In short: as §1

[9] = Quantitative High-Throughput drug screen in 47 multiple myeloma cell lines against the NCATS MIPE library collection: KHM11_PLB cell viability assay (AID 1918962); note: nearly all actives have a fitted effect of over 35% in size
In short: as §1

[10] = Quantitative High-Throughput drug screen in 47 multiple myeloma cell lines against the NCATS MIPE library collection: Karpas417_ECACC cell viability assay (AID 1918961); conditions: Karpas417 myeloma viability, CellTiter-Glo ATP luminescence, 48 h; viability (% of DMSO): at 45.8 µM (top of the series)
In short: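 CellTiter-Glo ATP luminescence gave viability after 48 h compound treatment at 37C of 500 multiple myeloma cells per well. Normalisation used DMSO-only wells as 100% and media-only wells as 0% viability; primary qHTS of approved and investigational drugs.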
Potency is the fitted concentration of half-maximal effect.

CCC1=C[C@@H]2CN(C1)Cc1c([nH]c3ccccc13)[C@@](C(=O)OC)(c1cc3c(cc1OC)N(C)[C@@H]1[C@@](O)(C(=O)OC)[C@H](OC(C)=O)[C@]4(CC)C=CCN5CC[C@]31[C@@H]54)C2
active: Potency [1] 4.7 nM | Potency [2] 23.5 nM | Potency [3] 1.05 µM | Potency [4] 52.6 nM | Potency [5] 5.3 nM | Potency [6] 7.4 nM | Potency [7] 8.3 nM

CC(C)c1cc(C(=O)N2Cc3ccc(CN4CCN(C)CC4)cc3C2)c(O)cc1O
active: Potency [1] 296 nM | Potency [2] 296 nM | Potency [3] 1.48 µM | Potency [4] 132 nM | Potency [5] 209 nM | Potency [6] 93.5 nM | Potency [8] 0.166 µM | Potency [7] 105 nM | Potency [9] 0.0935 µM

COc1cc2c(cc1-c1c(C)noc1C)ncc1[nH]c(=O)n([C@H](C)c3ccccn3)c12
active: Potency [1] 833 nM | Potency [2] 418 nM | Potency [3] 10.5 µM | Potency [4] 332 nM | Potency [5] 332 nM | Potency [6] 296 nM | Potency [8] 5.9 µM | Potency [7] 5900 nM | Potency [10] 148 nM | Potency [9] 2.96 µM

COc1ccc(-c2cc3c(C)nc(N)nc3n(C3CCC(OCCO)CC3)c2=O)cn1 (stereo not given)
active: Potency [1] 33.2 nM | Potency [2] 11.8 nM | Potency [3] 0.132 µM | Potency [4] 41.8 nM | Potency [5] 20.9 nM | Potency [6] 187 nM | Potency [8] 0.132 µM | Potency [7] 23.5 nM | Potency [9] 0.0296 µM

C=C1C(=CC=C2CCC[C@]3(C)[C@@H]([C@H](C)C=C[C@H](C)C(C)C)CC[C@@H]23)C[C@@H](O)C[C@@H]1O
active: Potency [1] 5900 nM | Potency [2] 8330 nM | Potency [3] 0.59 µM | Potency [4] 235 nM | Potency [5] 1660 nM | Potency [6] 332 nM | Potency [8] 1.48 µM | Potency [10] 118 nM | Potency [9] 9.35 µM

c1nc2nc(Nc3ccc(N4CCOCC4)cc3)nc(NC3CCCCC3)c2[nH]1
active: Potency [1] 26400 nM | Potency [2] 6620 nM | Potency [3] 14.8 µM | Potency [4] 4690 nM | Potency [5] 14800 nM | Potency [6] 3320 nM | Potency [8] 6.62 µM | Potency [10] 743 nM | Potency [9] 14.8 µM

CC[C@@H]1C(=O)N(C)c2cnc(Nc3ccc(C(=O)NC4CCC(N5CCN(CC6CC6)CC5)CC4)cc3OC)nc2N1C(C)C (stereo not given in full)
active: Potency [1] 59 nM | Potency [2] 1480 nM | Potency [3] 0.743 µM | Potency [4] 118 nM | Potency [5] 132 nM | Potency [6] 83.3 nM | Potency [7] 52.6 nM | Potency [10] 3320 nM | Potency [9] 8.33 µM

COc1cc2nccc(Oc3ccc(NC(=O)C4(C(=O)Nc5ccc(F)cc5)CC4)cc3)c2cc1OC
active: Potency [1] 26400 nM | Potency [2] 18700 nM | Potency [3] 2.96 µM | Potency [4] 1870 nM | Potency [5] 16600 nM | Potency [6] 2960 nM | Potency [8] 5.26 µM | Potency [7] 2960 nM
inactive: Potency [10]

CN1CCN(Cc2ccc(NC(=O)Nc3ccc(Oc4cc(NC(=O)C5CC5)ncn4)cc3)cc2C(F)(F)F)CC1
inactive: Potency [4] | Potency [6] | Potency [8] | Potency [7] | Potency [10]
active: Potency [1] 296 nM | Potency [2] 148 nM | Potency [3] 0.332 µM | Potency [5] 372 nM | Potency [9] 0.132 µM

CC(=O)OCCN1C(=O)c2c(C)nc3ccc(S(=O)(=O)N4CCOCC4)cc3c2C1=O
active: viability (% of DMSO) [10] 109%
inactive: Potency [1] | Potency [2] | Potency [3] | Potency [4] | Potency [5] | Potency [6] | Potency [8] | Potency [7]

O=C(c1cncc(Br)c1)N1CCC(N2CCCC2)CC1
inactive: Potency [1] | Potency [2] | Potency [3] | Potency [4] | Potency [6] | Potency [8]
active: Potency [5] 16600 nM

Nc1ncnc2c1c(-c1cccc(OCc3ccccc3)c1)cn2C1CC(CN2CCCC2)C1 (stereo not given)
active: Potency [1] 26400 nM | Potency [2] 59 nM | Potency [3] 23.5 µM | Potency [4] 16600 nM | Potency [5] 16600 nM | Potency [6] 1180 nM | Potency [8] 5.9 µM | Potency [7] 4180 nM | Potency [9] 5.26 µM

O=C(O)C1(Cc2cccc(Nc3nccs3)n2)CCC(Oc2cccc(Cl)c2F)CC1 (stereo not given)
inactive: Potency [3]
active: Potency [1] 418 nM | Potency [2] 166 nM | Potency [4] 235 nM | Potency [5] 590 nM | Potency [9] 0.264 µM

Cc1cn2c(-c3cn[nH]c3)cnc2c(Nc2ccc(C(=O)N3CCNCC3)cc2F)n1
active: Potency [1] 16600 nM | Potency [2] 7430 nM | Potency [3] 18.7 µM | Potency [5] 23500 nM | Potency [6] 5900 nM | Potency [9] 16.6 µM
inactive: Potency [4]

COc1ccc(CC2SC(=O)NC2=O)cc1C(=O)NCc1ccc(C(F)(F)F)cc1 (stereo not given)
inactive: Potency [1] | Potency [2] | Potency [3] | Potency [4] | Potency [5] | Potency [9]
